{
  "source": "PubChem BioAssay AID504336",
  "about": "(NMMLSC, 2011)",
  "note": "“And” between values parts separate entries of the source, which are not always exact repeats. Equal entries are not always repeated. The source made the active and inactive calls.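 Rule for the calls: active = compounds whose GFP signal falls below 65% of the DMSO control level; inconclusive = fewer than 70 yeast cells counted in the well; inactive = the rest.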",
  "data": [
    {"assay": "TOR branch reporter RPL19A-GFP response – cell-based, S. cerevisiae, third cherry pick, flow cytometry, confirmation (AID 504336);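 note: median GFP fluorescence of all gated yeast cells by flow cytometry; ratio of well median fluorescence to plate mean of DMSO wells with DMSO = 100%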", "settings": "S. cerevisiae RPL19A-GFP strain, 3 h, at 10 µM, hits give low values", "values": [
      {"smiles": "O=C1c2ccccc2C(=O)c2c1cccc2N(CCO)CCO", "GFP response relative to DMSO": "99.8% (inactive)"},
      {"smiles": "COc1ccccc1-c1cc(C(F)(F)F)nc(S(=O)(=O)CCCC(=O)NC(C)C)n1", "GFP response relative to DMSO": "94.4% (inactive) and 99.1% (inactive)"},
      {"smiles": "COc1cccc(OCc2cc(C(=O)N3CCN(C)C(c4ccccc4)C3)no2)c1", "note": "(stereo unspecified)", "GFP response relative to DMSO": "96.5% (inactive)"},
      {"smiles": "CC(=O)NCCOc1cccc2cccnc12", "GFP response relative to DMSO": "102% (inactive)"},
      {"smiles": "Cc1ccc(NN2C(=O)C=C(c3ccccc3)C2=O)cc1", "GFP response relative to DMSO": "61.2% (active)"},
      {"smiles": "COc1ccccc1Nc1nc(NCC(C)C)nc(N)c1[N+](=O)[O-]", "GFP response relative to DMSO": "102% (inactive)"},
      {"smiles": "CC(=O)CC(=O)Nc1ccc(C(N)=O)cc1", "GFP response relative to DMSO": "100% (inactive)"},
      {"smiles": "CNc1nc(N)c([N+](=O)[O-])c(Nc2cccc(Cl)c2)n1", "GFP response relative to DMSO": "94.1% (inactive)"},
      {"smiles": "Oc1ccc(Cl)c2cccnc12", "GFP response relative to DMSO": "98% (inactive)"},
      {"smiles": "Nc1nc(NCCOCCO)nc(Nc2cccc(F)c2)c1[N+](=O)[O-]", "GFP response relative to DMSO": "102% (inactive)"},
      {"smiles": "COc1ccc(-c2cc(C(F)(F)F)nc(S(C)(=O)=O)n2)cc1OC", "GFP response relative to DMSO": "99.6% (inactive) and 103% (inactive)"},
      {"smiles": "CS(=O)(=O)c1nc(-c2ccc(F)cc2)cc(C(F)(F)F)n1", "GFP response relative to DMSO": "97.8% (inactive)"},
      {"smiles": "COC(=O)COc1c(Cl)cc(Cl)c2ccc(C)nc12", "GFP response relative to DMSO": "105% (inactive)"},
      {"smiles": "C=CCNc1nc(N)c([N+](=O)[O-])c(Nc2ccccc2OC)n1", "GFP response relative to DMSO": "102% (inactive)"},
      {"smiles": "Oc1c(I)cc(Cl)c2cccnc12", "GFP response relative to DMSO": "86% (inactive)"},
      {"smiles": "COc1ccccc1OCc1cc(C(=O)N2CCN(C)C(c3ccccc3)C2)no1", "note": "(stereo unspecified)", "GFP response relative to DMSO": "101% (inactive)"},
      {"smiles": "COCCNc1nc(N)c([N+](=O)[O-])c(Nc2ccc(F)cc2)n1", "GFP response relative to DMSO": "100% (inactive)"},
      {"smiles": "COc1ccccc1-c1cc(C(F)(F)F)nc(S(=O)(=O)CCCC(=O)O)n1", "GFP response relative to DMSO": "102% (inactive)"},
      {"smiles": "CS(=O)(=O)Oc1ccc(Br)c2cccnc12", "GFP response relative to DMSO": "99.3% (inactive)"},
      {"smiles": "Cc1cc(C)c2ccc(C(=O)O)nc2c1O", "GFP response relative to DMSO": "98.5% (inactive)"},
      {"smiles": "COc1ccc(N/C(C)=C/C(=O)c2ccccc2)cc1", "GFP response relative to DMSO": "102% (inactive)"}
    ]}
  ]
}
